Screening results: PubChem, National Center for Advancing Translational Sciences (NCATS)
HT1080 IDH1KD tx: HT-1080 IDH1 knockdown cell toxicity (counter line); HT-1080 IDH1 knockdown viability, ATP luminescence, 48 h; Potency, µM (highest dose often 46.1 µM), for the others: top-dose activity, negative = toxicity, most hits filed as cytotoxic; 360,000 tested, 2% active; AID 686971;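 note: potency is the fitted concentration of half-maximal effect; 0% = DMSO wells and -100% = cell-free medium wells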
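CellTiter-Glo luminescence after 48 h compound exposure at 37 degrees C of IDH1-knockdown HT-1080 cells in 5% FBS RPMI. %Activity scaled between DMSO wells and cell-free media wells, with curves fitted and assigned curve classes.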
ELG1 DNA repair: blocks ELG1-dependent DNA repair in HEK293T cells | Potency, µM (doses to about 46.1 µM), without a hit: at the top dose activity change, negative = inhibition, most hits filed as inhibitors | AID 504467 | 330,000 tested, 2.3% active | HEK293T ELG1-luciferase reporter, luminescence, 16 h; DNA damage induced by 5-fluorouridine; note: potency is the fitted concentration of half-maximal effect; nearly all actives have a fitted effect of over 55% in size
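Step one: seed 2,000 cells per well. Step two: pin-transfer compound or DMSO alongside 5-fluorouridine. Step three: incubate 16 hr, 37 °C, 5% CO2. Step four: add ONE-Glo, wait 30 min, read luminescence.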
DT40 TDP1 CPT: DT40-hTDP1 cell growth loss with CPT. chicken DT40 Tdp1-/-;hTDP1 cells + 20 nM CPT, ATP luminescence, 48 h. Potency, µM (doses to about 46.2 µM), without a hit: top-dose activity change, negative = growth inhibition, actives largely listed as inhibitors. 420,000 tested, 12% active. AID 686979; note: potency is the fitted concentration of half-maximal effect; nearly all actives have a fitted effect of over 55% in size
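Chicken DT40 Tdp1-/- cells stably complemented with human TDP1 were seeded at 400 cells/well in medium containing 20 nM camptothecin, exposed to pin-transferred compounds, and grown at 37 °C for at least 48 hr. Viability was read as ATP luminescence.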
IL1B secr inh: blocks inflammasome-driven IL-1 beta release | 360,000 tested, 4.7% active | activity change, % at 57.5 µM | THP-1 LPS/ATP IL-1B secretion, AlphaLISA, 16 h; hits give low values; in the data active = activity change below about -50%; inconclusive = mostly about -30% to -49%
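THP-1 cells pretreated 1 hr with compounds (up to 57.5 uM final), then stimulated with LPS (250 ng/mL final) plus ATP (1.25 mM final); secreted IL-1B measured by AlphaLISA after 16 hr, decreased signal indicating inhibition.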
HT1080-NT tox: kills 2HG-producing HT-1080-NT fibrosarcoma cells | HT-1080-NT fibrosarcoma viability, CellTiter-Glo ATP luminescence, 48 h | Potency, µM (doses to about 46.1 µM), inactives show top-dose activity, negative = less viability, hits mostly cytotoxic | 360,000 tested, 1.6% active | AID 686970;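 note: NT is the 2HG producing partner of a matched IDH1 knockdown line; potency is the fitted concentration of half-maximal effect; 0% = DMSO-treated cells and -100% = media-only wells without cells; nearly all actives have a fitted effect of over 55% in size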
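HT-1080-NT fibrosarcoma cells (2HG-overproducing), 750 cells/well in RPMI with 5% FBS, dosed after 2 h and incubated 48 h at 37C. CellTiter-Glo luminescence normalized to DMSO and no-cell wells; concentration-response curves fitted and classed.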
TDP1 cell noCPT: qHTS for Inhibitors of human tyrosyl-DNA phosphodiesterase 1 (TDP1): qHTS in cells in absence of CPT. DT40 Tdp1-/- hTDP1 cells, no CPT, ATP luminescence, 48 h. Potency, µM (series often up to 46.2 µM), for the others: top-dose activity change, negative = growth inhibition, most hits filed as inhibitors. 420,000 tested, 15% active; note: potency is the fitted concentration of half-maximal effect; nearly all actives have a fitted effect of over 55% in size
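Luminescent ATP content (CellTiter-Glo) served as the growth readout. Knockout chicken DT40 cells expressing human TDP1 were exposed to compounds without camptothecin for a minimum 48 hr at 37 °C.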
Starred values were filed as active, the others as inactive; u = inconclusive; x = no result given; ! = not active in a repeat; [ ] = another dose, or the depositor's remark. Compounds with a hit are over-represented: about 19% of the library has one in this group of screens. Unless noted, calls come from the whole dose curve; as a rule, active = well fitted curve in the direction sought with a large enough effect; inconclusive = small, poorly fitted or top-dose-only effect, or another doubt; inactive = no such curve, though single readings can be large; an effect the other way counts as inactive or inconclusive. Unless noted, % is set by controls: 0 for no effect and ±100 for the full control effect.

SMILES	HT1080 IDH1KD tx	ELG1 DNA repair	DT40 TDP1 CPT	IL1B secr inh	HT1080-NT tox	TDP1 cell noCPT
Cc1cc(C)cc(NC(=O)Cn2nnc(C(=O)Nc3cc(C)cc(C)c3)c2N)c1	x	x	-10%	x	x	u
O=C(NCc1ccccc1Cl)c1ccc(CS(=O)(=O)c2ccccc2)o1	2%	-9%	-16%	-14	3%	-23%
O=C(NC1CC(=O)N(c2ccc(Cl)cc2)C1)c1ccc(S(=O)(=O)N2CCOCC2)cc1 (stereo not given)	x	x	-25%	x	x	-26%
CCOc1ccc(OCC)c(NC(=O)CN2CCN(C(=O)c3ccco3)CC2)c1	0%	-9%	u	-17	3%	u
Cc1cccn2c(=O)cc(COc3cccc(NC(=O)c4cccc(Cl)c4)c3)nc12	x	x	1%	x	x	1%
COc1ccc(C[C@H]2CN3C(=NC[C@@H]3C(C)C)N2CCNC(=O)c2ccc(C)c(Br)c2)cc1	-26%	-6%	9.2µM*	-63*	u	8.2µM*
Cc1nc(NC(=O)C2CC2)sc1C(=O)Nc1cccc(Cl)c1	u	0%	u	15	u	u
O=C(O)c1cc(O)c2c(c1)[C@H]([C@H]1c3cc(C(=O)O)cc(O)c3C(=O)c3c(O[C@@H]4O[C@H](CO)[C@@H](O)[C@H](O)[C@H]4O)cccc31)c1cccc(OC3O[C@H](CO)[C@@H](O)[C@H](O)[C@H]3O)c1C2=O (stereo not given in full)	u	u	15µM*	13	-19%	15µM*
Cc1ccccc1CS(=O)(=O)CCC(=O)NCCN1CCN(c2cccc(Cl)c2)CC1	-3%	-29%	23µM*	u	-1%	15µM*
Cc1cnc(NC(=O)Cc2ccc(C)c(C)c2)s1	-23%	u	4%	27	u	u
CCCCCC(=O)NNC(=O)c1c(O)c2ccccc2n(CC)c1=O	-14%	5%	u	-3	-8%	u
O=C(NC1CCCCC1)C(c1ccccc1)N1CCc2ccccc21 (stereo not given)	0%	u	26µM*	-11	-7%	21µM*
CN(C)c1cccc(CNC(=O)c2ccc3nc([C@@H]4O[C@H](CO)[C@H](O)[C@H](O)[C@H]4O)[nH]c3c2)c1	22%	x	-17%	41	u	-10%
Cc1oc(-c2ccccc2Cl)nc1CS(=O)(=O)CC(=O)NC(C)c1ccccc1 (stereo not given)	0%	-10%	u	17	4%	23µM*
COCOc1ccc(/C=C/C(=O)c2c(OCOC)cc(OCOC)c(CC=C(C)C)c2O)cc1OCOC	8%	x	u	19	3%	u
COc1ccccc1CN1CN(S(=O)(=O)c2ccccc2)c2nc3ccccc3nc21	-5%	18%	15µM*	7	-7%	u
CCCOC(=O)c1ccc(NC(=O)/C=C/c2cccs2)cc1	-21%	u	u	-11	-12%	18µM*
Cc1ccc(C23CC4CC(CC(C(=O)N5CCOCC5)(C4)C2)C3)cc1	3%	-19%	u	9	4%	u
Cc1ccc(S(=O)(=O)N2CC(=O)Nc3ccccc32)c(C)c1NS(C)(=O)=O	-1%	-4%	u	13	12%	-1%
Cc1ccc(NC(=O)C2CCCN2S(=O)(=O)c2ccc3c(c2)CCCC(=O)N3)cc1C (stereo not given)	x	x	u	x	x	21µM*
O=C(CCCc1ccccc1)Nc1ccnn1C1CCN(Cc2ccccc2)CC1	-24%	-12%	u	-12	-14%	u
Cc1ccc(-c2noc(CCC(=O)NC3CCN(Cc4ccccc4)CC3)n2)cc1	-13%	u	13µM*	u	-15%	u
CCOc1ccc(CCNC(=O)c2nn(C)c3c2CS(=O)(=O)c2ccccc2-3)cc1	0%	u	u	-3	-7%	3.7µM*
COC(=O)CC1C(C)(C)C(OC(C)=O)C2CC3C4CC(=O)OC(c5ccoc5)[C@]4(C)CCC3[C@@]1(C)C2=O (stereo not given in full)	x	x	-11%	x	x	-16%
COc1ncnc2c1ncn2CCCN(CCCc1ccccc1)CCCn1cnc2c(OC)ncnc21	8%	x	-20%	-4	-12%	u
SMILES	HT1080 IDH1KD tx	ELG1 DNA repair	DT40 TDP1 CPT	IL1B secr inh	HT1080-NT tox	TDP1 cell noCPT
NC(=O)c1ccc(NC(=O)CSC2=Nc3ccccc3C3CC=NN23)cc1 (stereo not given)	u	14%	9.2µM*	12	-26%	21µM*
Cc1n[nH]c(C)c1CCCCOc1ccccc1	0%	u	u	21	-11%	u
C=CCN(c1ccccc1)S(=O)(=O)c1cccc(C(=O)NC2CCN(Cc3ccccc3)CC2)c1	-15%	-29%	13µM*	-54*	-5%	18µM*
O=C(NNc1ccccc1[N+](=O)[O-])Nc1ccccc1	-2%	3%	15µM*	0	1%	u
CCc1ccc(NC(=O)C2CCCN2S(=O)(=O)c2ccc3c(c2)CCCC(=O)N3)cc1 (stereo not given)	x	x	16µM*	x	x	18µM*
c1cncc(-c2nc(NCC3COc4ccccc4O3)c3ccccc3n2)c1 (stereo not given)	u	15µM*	18µM*	-78*	u	u
CC(C)(C)C(=O)Nc1nc2c(s1)CN(Cc1ccccc1)CC2	12%	u	u	-12	-6%	18µM*
C=C(C)CSc1nc2sc3c(c2c(=O)n1CCCC)CCCC3	x	x	-20%	x	x	-17%
Cc1cc(C(=O)CN2C(=O)C(=O)N(Cc3ccccc3)C2=O)c(C)n1-c1ccc2c(c1)OCCO2	u	-1%	15µM*	25	u	21µM*
Cc1cc(C)nc(S[C@H]2C[C@@H](C(=O)N3CCN(c4ccccc4F)CC3)N(Cc3ccccc3F)C2)n1	x	x	-21%	x	x	-21%
CCOC(=O)C1(Cc2cccc(OC)c2)CCN(Cc2cccc(O)c2)CC1	-4%	u	-17%	u	-5%	u
Cc1cccc(N2C(N)=C(C#N)C(C#N)(C#N)C2c2ccccc2)c1 (stereo not given)	-16%	x	21µM*	-9	-20%	10µM*
